Test in all cases: SELEX-seq (CSI, HT-SELEX, round 3); SELEX-seq: 1x PBS (10 mM phosphate, 137 mM NaCl, 2.7 mM KCl) pH 7.6, 2.5 mM DTT, 50 ng/ul poly dI-dC, 0.1% BSA, 50 nM biotinylated bZIP (1:3 with partner for heterodimers), 100 nM library, room temperature, 1 h, 3 rounds; high values mean tight binding
Settings in all cases: protein: recombinant;recombinant; copies: 1;1; dsDNA, one strand shown

The target of experiment [1] is T1, JUNB;BATF2 (Homo sapiens;Homo sapiens, UniProt P17275;Q8N1L9 259-332;8-85, |).
T1 sequence 1: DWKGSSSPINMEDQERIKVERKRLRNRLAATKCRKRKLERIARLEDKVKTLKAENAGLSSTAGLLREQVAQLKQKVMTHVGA
T1 sequence 2: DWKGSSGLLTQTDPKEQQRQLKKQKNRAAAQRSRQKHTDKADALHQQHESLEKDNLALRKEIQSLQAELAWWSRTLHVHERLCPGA

In experiment [2] the target is T2, JUNB;CREBZF (Homo sapiens;Homo sapiens, UniProt P17275;Q9NS37 259-332;195-272, |).
T2 sequence 1: T1 sequence 1
T2 sequence 2: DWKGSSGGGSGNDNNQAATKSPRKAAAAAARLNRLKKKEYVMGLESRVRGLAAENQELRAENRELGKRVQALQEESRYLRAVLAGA

For experiment [3], the target named is T3, BATF;HLF (Homo sapiens;Homo sapiens, UniProt Q16520;Q16534 17-90;216-293, |).
T3 sequence 1: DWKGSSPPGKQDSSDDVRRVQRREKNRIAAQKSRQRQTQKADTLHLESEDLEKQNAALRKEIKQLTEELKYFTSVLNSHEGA
T3 sequence 2: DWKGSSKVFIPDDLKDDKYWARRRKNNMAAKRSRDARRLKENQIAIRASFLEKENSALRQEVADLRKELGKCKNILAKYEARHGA

For experiment [4], the target named is T4, BATF;NFIL3 (Homo sapiens;Homo sapiens, UniProt Q16520;Q16649 17-90;64-134, |).
T4 sequence 1: T3 sequence 1
T4 sequence 2: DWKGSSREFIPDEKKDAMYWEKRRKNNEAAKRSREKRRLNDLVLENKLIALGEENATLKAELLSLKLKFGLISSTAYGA

Experiment [5] concerns the target T5, FOSL1;CEBPE (Homo sapiens;Homo sapiens, UniProt P15407;Q15744 96-169;195-267, |).
T5 sequence 1: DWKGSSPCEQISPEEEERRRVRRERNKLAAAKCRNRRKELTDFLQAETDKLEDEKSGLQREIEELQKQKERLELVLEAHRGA
T5 sequence 2: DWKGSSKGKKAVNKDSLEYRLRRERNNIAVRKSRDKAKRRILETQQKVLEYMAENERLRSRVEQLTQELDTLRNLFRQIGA

The target of experiment [6] is T6, FOSL1;FOSL1 (Homo sapiens;Homo sapiens, UniProt P15407;P15407 96-169;96-169, |).
T6 sequence 1: T5 sequence 1
T6 sequence 2: T5 sequence 1

The target in experiment [7] is T7, FOSL1;NFE2 (Homo sapiens;Homo sapiens, UniProt P15407;Q16621 96-169;221-337, |).
T7 sequence 1: T5 sequence 1
T7 sequence 2: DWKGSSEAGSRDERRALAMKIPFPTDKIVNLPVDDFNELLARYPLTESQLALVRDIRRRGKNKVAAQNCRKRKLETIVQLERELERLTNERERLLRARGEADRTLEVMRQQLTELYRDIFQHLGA

For experiment [8], the target named is FOS;BATF (Homo sapiens;Homo sapiens, UniProt P01100;Q16520 128-201;17-90, |).
Chain of FOS;BATF (P01100 other isoform, or with tags, fused parts or gaps |, chain 1 of 2, one chain of several): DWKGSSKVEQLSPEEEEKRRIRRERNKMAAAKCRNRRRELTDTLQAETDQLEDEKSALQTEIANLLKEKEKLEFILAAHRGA
Experiment [9] deals with FOS;FOSL1 (Homo sapiens;Homo sapiens, UniProt P01100;P15407 128-201;96-169, |).
Chain of FOS;FOSL1 (P01100 other isoform, or with tags, fused parts or gaps |): as the sequence (P01100 other isoform, or with tags, fused parts or gaps |, chain 1 of 2, one chain of several) above
The target in experiment [10] is FOS;NFE2 (Homo sapiens;Homo sapiens, UniProt P01100;Q16621 128-201;221-337, |).
Chain of FOS;NFE2 (P01100 other isoform, or with tags, fused parts or gaps |): as the sequence (P01100 other isoform, or with tags, fused parts or gaps |, chain 1 of 2, one chain of several) above

Regarding ATGACGTCAT, the binding signal in [1] is 1 relative CSI intensity (max = 1); in [2] it was 1 relative CSI intensity (max = 1); in experiment [3], 0.814 relative CSI intensity (max = 1); in [4], 1 relative CSI intensity (max = 1); in experiment [5], 0.0518 relative CSI intensity (max = 1); in experiment [6] it was 1 relative CSI intensity (max = 1). In addition, the binding signal in [7] is 0.466 relative CSI intensity (max = 1); in experiment [8], 1 relative CSI intensity (max = 1); in [9] it was 0.96 relative CSI intensity (max = 1); in experiment [10] it was 0.106 relative CSI intensity (max = 1).

Take ATGATGCAAT: the binding signal in [1] was 0.00121 relative CSI intensity (max = 1); in experiment [2], 0.00786 relative CSI intensity (max = 1); in experiment [3], 0.179 relative CSI intensity (max = 1); in experiment [4], 0.0609 relative CSI intensity (max = 1); in experiment [5], 0.0136 relative CSI intensity (max = 1); in [6], 0.00963 relative CSI intensity (max = 1). Besides, the binding signal in experiment [7] was 0.12 relative CSI intensity (max = 1); in [10] it was 0.0393 relative CSI intensity (max = 1).

For CCTGACGTCA, the binding signal is 0.0149 relative CSI intensity (max = 1) in experiment [1]; 0.0974 relative CSI intensity (max = 1) in experiment [3]; 0.00153 relative CSI intensity (max = 1) in [5]; 0.0039 relative CSI intensity (max = 1) in [6]; 0.0335 relative CSI intensity (max = 1) in experiment [7]; 0.0057 relative CSI intensity (max = 1) in experiment [8]. Besides, the binding signal in experiment [10] is 0.00384 relative CSI intensity (max = 1).

For the sequence ATGACGCAAT, the binding signal in [1] is 0.00872 relative CSI intensity (max = 1); in experiment [2], 0.0122 relative CSI intensity (max = 1); in [3], 0.105 relative CSI intensity (max = 1); in [4], 0.155 relative CSI intensity (max = 1); in experiment [5], 0.0294 relative CSI intensity (max = 1); in experiment [6] it was 0.0097 relative CSI intensity (max = 1). The binding signal in [7] is 0.18 relative CSI intensity (max = 1); in [8], 0.00539 relative CSI intensity (max = 1); in experiment [9], 0.0408 relative CSI intensity (max = 1); in experiment [10] it was 0.0862 relative CSI intensity (max = 1).

As for ATGACGGAAT, the binding signal is 0.00176 relative CSI intensity (max = 1) in [2], 0.0575 relative CSI intensity (max = 1) in experiment [7], 0.0281 relative CSI intensity (max = 1) in [9] and 0.00162 relative CSI intensity (max = 1) in experiment [10].

On to ATGACGTAAT, for which the binding signal is 0.0936 relative CSI intensity (max = 1) in [1]; 0.0382 relative CSI intensity (max = 1) in [2]; 0.71 relative CSI intensity (max = 1) in experiment [3]; 0.786 relative CSI intensity (max = 1) in experiment [4]; 0.00904 relative CSI intensity (max = 1) in experiment [5]; 0.0331 relative CSI intensity (max = 1) in [6]. Also, the binding signal is 0.129 relative CSI intensity (max = 1) in experiment [7], 0.0179 relative CSI intensity (max = 1) in experiment [8], 0.0348 relative CSI intensity (max = 1) in experiment [9] and 0.0286 relative CSI intensity (max = 1) in [10].

The record behind these values is paper PMC5349851, “Combinatorial bZIP dimers display complex DNA-binding specificity landscapes”.
